Shown are actives, neighbours in structure and some others; about 3.9% of the full set was active somewhere.
Anthrax LF inh2: Bacillus anthracis LF protease inhibitors, primary screen, biochemical, multiplex microsphere, MLPCN library | multiplex microsphere protease cleavage assay | Lethal factor (Bacillus anthracis), P15917 | 360,000 tested, 0.12% active | inhibition, % at 10 µM | AID 588501, 2011
Bead autofluor: counter-screen for toxin protease inhibitors: compound fluorescence | compound autofluorescence counterscreen, microsphere flow cytometry; stronger effect = higher value | fluorescence intensity (test concentration not listed) | 360,000 tested, 3.1% active; in the data active = fluorescence intensity above about 16000; inconclusive = no clear call, values can overlap the other calls
Vc quorum ag: inducers of Vibrio cholerae quorum light production without autoinducers, primary screen, BH1578 luxS cqsA deficient, single point | V. cholerae BH1578 lux reporter, luminescence, 6 h | activation, % at 18.7 µM | 350,000 tested, 0.16% active; in the data active = activation mostly above about 9.7%, no sharp cut-off; inconclusive = no clear call, values can overlap the other calls; inactive = mostly below about 3.7%
BoNT-F LC inh: BoNT/F light chain protease inhibitors, primary screen, biochemical, flow cytometry, MLPCN library; inhibition, % at 10 µM; Botulinum neurotoxin type F light chain protease (Clostridium botulinum); AID 588497, 2011; 360,000 tested, 0.22% active; Multiplex microsphere protease cleavage assay; in the data active = inhibition above about 35%, passing the limit was not always enough; inconclusive = no clear call, values can overlap the other calls
BoNT A protease: BoNT/A light chain protease inhibitors, primary screen, biochemical, flow cytometry, MLPCN library | multiplex microsphere protease substrate cleavage | AID 588499, 2011 | Botulinum neurotoxin type A light chain protease (Clostridium botulinum A str. ATCC 3502) | 360,000 tested, 0.17% active | inhibition, % at 10 µM
MazEF act: activators of E. coli MazEF toxin-antitoxin RNase, primary screen, biochemical, fluorescence, uHTS; 350,000 tested, 0.32% active; AID 504720, 2011; activation, % at 20 µM; Endoribonuclease toxin MazF (Escherichia coli (strain K12)), P0AE70; FAM/BHQ RNA-DNA oligo cleavage fluorescence, 5 h; in the data active = activation above about 50%
Target sequence (P0AE70 whole entry, looked up): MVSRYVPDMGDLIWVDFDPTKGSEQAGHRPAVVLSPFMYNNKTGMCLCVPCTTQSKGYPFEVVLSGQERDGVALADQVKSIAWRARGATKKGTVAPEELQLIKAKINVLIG
Hits are given with their value; - = inactive; ? = inconclusive; . = no result shown. Rule as the data show it, unless noted: active = inhibition above about 30%; inconclusive = no clear call, values can overlap the other calls; inactive = below that.

SMILES	Anthrax LF inh2	Bead autofluor	Vc quorum ag	BoNT-F LC inh	BoNT A protease	MazEF act
O=C(NCCO)/C(=C/c1ccc(Br)cc1)NC(=O)c1cccs1	-	23982	-	-	-	-
CCOC(=O)c1nn(-c2ccccc2)c(=O)cc1SC(C)C	-	-	-	-	-	-
O=C(CCCC(=O)OCC(Cl)=C(Cl)Cl)Nc1cccc(F)c1	-	22287	-	-	-	-
CC1=CCC[C@@H]2[C@]3(CC/C(=C/CO)CO)CO[C@@]2(C1)[C@@H](O)C[C@H]3C	-	-	-	-	-	.
O=C(O)c1cccc(N2C(=O)c3cccnc3C2=O)c1	-	23303	-	-	?	-
CCc1cccc(NS(=O)(=O)c2c(C)nc3scc(C)n3c2=O)c1	-	-	-	-	-	-
COc1ccccc1NC(=S)N1CCC(c2nc3ccccc3o2)CC1	-	-	-	-	-	-
COc1ccc(NC(=O)C2(C)Cc3c(-c4ccc(NC(C)=O)cc4)ccnc3O2)cc1OC (centres undefined)	-	-	-	-	-	.
CCOc1cccc(CNCCNC(=O)c2nonc2N)c1	-	22612	-	-	-	-
CC(=NCc1cccnc1)c1c(O)n(-c2ccc(Cl)cc2)c(=O)[nH]c1=O	-	-	-	-	-	-
Cc1ccc(NC(=O)N/C=C/c2ccco2)cc1C	-	21513	-	-	?	-
O=c1oc2ccccc2cc1-c1csc(Cc2nc(-c3ccc(Br)cc3)cs2)n1	-	16508	-	-	?	-
Cc1ccc(C(=O)Nc2ccc(NC(=O)c3ccc(C)o3)cc2)o1	-	-	-	-	-	-
O=C(CNS(=O)(=O)c1ccc(Br)cc1)N1CCN(Cc2ccccc2)CC1	-	-	-	-	-	-
COc1ccc(CC2(C)OC(c3ccc([N+](=O)[O-])cc3)=NN2C(C)=O)cc1 (centres undefined)	-	-	-	-	-	-
Cn1c(SCc2ccccc2Cl)nc2c1c(=O)[nH]c(=O)n2C	.	.	-	.	.	-
Cc1ccccc1Cn1ccc(NC(=O)c2cc3nc(-c4ccco4)cc(C(F)(F)F)n3n2)n1	-	-	-	-	-	-
O=C(CSc1nc2cc(Cl)ccc2s1)NCc1ccc2c(c1)OCO2	-	-	-	-	-	63.5
O=C(CSc1nnc(CNC(=O)c2cccs2)o1)Nc1ccccc1F	-	-	-	-	-	-
COc1cc(OC)c(OC)cc1CNCCNC(=O)c1nonc1N	-	24547	-	-	-	-
O=C(NC(=O)c1ccc(F)cc1)Nc1nc(-c2cccs2)cc(C(F)(F)F)n1	-	-	-	-	-	93.8
Clc1ccc(-c2nc3ccccn3c2CN2CCOCC2)cc1	-	-	-	-	-	-
Cc1ccc2nc(SCC(=O)Nc3ccc(C)c(Cl)c3)nc(=O)n2c1	-	-	-	-	-	74
O=C(N[C@H](CO)c1ccccc1)[C@H]1O[C@@H](n2ccc(=O)[nH]c2=O)[C@H](O)[C@@H]1O	-	-	.	-	-	.
CC(C)NC(=O)CSCc1c(F)cccc1Cl	-	16724	-	-	-	-
SMILES	Anthrax LF inh2	Bead autofluor	Vc quorum ag	BoNT-F LC inh	BoNT A protease	MazEF act
COC(=O)C1=Nc2ccccc2/C1=C\c1c(O)n(C)c(=O)n(C)c1=O	-	-	-	-	-	-
COc1ccc(NC(=O)c2cccc(N3C(=O)C4C5C=CC(C6CC56)C4C3=O)c2)cc1 (centres undefined)	-	-	-	-	-	-
O=C(c1ccc2c(=O)n3c(nc2c1)CCCCC3)N1CCN(C(c2ccccc2)c2ccccc2)CC1	-	23040	-	-	-	-
CC(=O)OCCOc1nc(NC(C)C)nc(NC(C)C)n1	-	-	-	-	-	-
Cc1ccc(NC(=O)c2ccccc2Cl)c(Cl)c1	.	.	-	.	.	-
O=C(Nc1cccc2ccccc12)c1nn(C23CC4CC(CC(C4)C2)C3)cc1[N+](=O)[O-]	-	24019	-	-	-	-
O=[N+]([O-])c1ccc(P(=O)(Cc2ccccc2)c2ccccc2O)cc1 (centres undefined)	-	-	-	-	-	-
O=C(OCc1cccc(F)c1)c1ccc2c(c1)-c1ccccc1C2=O	-	22813	-	-	-	-
CCC1C(=O)N(c2nc(C)cc(C)n2)N=C1C (centres undefined)	-	19066	-	-	-	-
COc1cc2c3nnc(-c4ccccc4)c-3cn(Cc3ccccc3F)c2cc1OC	.	.	.	.	.	734.0
CCOc1cc(CNCc2ccncc2)cc(Br)c1OCc1ccc(F)cc1	-	20403	-	-	-	-
O=C(c1cccc(S(=O)(=O)N2CCOCC2)c1)N1CCN(c2ccc(F)cc2)CC1	-	21227	-	-	-	-
CCSC1=C(C#N)C2(CCCCC2)C(C#N)C(=O)N1 (centres undefined)	-	20210	-	-	?	-
Cc1ccc2c(c1)c1c3n2CCN(CC#N)C3CCC1 (centres undefined)	-	-	-	?	-	-
CCOC(=O)c1c(C)n(C)c2ccc(O)c(S(=O)(=O)c3ccccc3)c12	-	24053	-	-	-	-
CC(=O)Nc1cccc(-c2ccnc3c2CC(C(=O)NCc2cccs2)O3)c1 (centres undefined)	-	-	-	-	-	.
CCN1C(=O)[C@@H]2[C@@H]3CN(S(=O)(=O)c4ccc(C)cc4)[C@@H](c4ccccc4Cl)[C@@H]3C(=O)C[C@@H]2C1=O	-	-	.	-	-	.
CCOC(=O)C1CCCN(C(=O)/C(=C/c2ccco2)NC(=O)c2ccccc2)C1 (centres undefined)	30.6	-	-	-	-	-
CSCCC(NS(=O)(=O)Cc1ccccc1)C(=O)NNc1ccccc1 (centres undefined)	-	-	.	-	-	.
COc1cc(CN2C[C@@H](CO)O[C@@H](n3cnc4c(NC(C)C)ncnc43)C2)cc(OC)c1OC	-	-	-	-	-	.
Clc1cccc(Cl)c1CO/N=C/c1c(-c2ccccc2)nc2n1CCS2	-	23470	-	-	?	-
Nc1ccc(Br)cc1	.	.	-	.	.	-
COc1ccccc1-n1c(SCC(=O)Nc2ccc(NC(C)=O)cc2)nc2c([nH]c3ccccc32)c1=O	-	-	-	-	-	-
O=C(CSc1nc(C2CC2)nc2ccccc12)N1c2ccccc2Sc2ccc(C(F)(F)F)cc21	-	21370	-	-	-	-
CN(CCO)c1cccc2c1S(=O)(=O)N[C@H](Cc1ccccc1)CO2	-	-	.	-	-	.
COc1ccc(C(=O)C2CCCN(Cc3cc(Cl)ccc3O)C2)c(OC)c1 (centres undefined)	-	-	-	-	-	-
COc1ccc2nc(C)cc(SCC(=O)NNC(=O)COc3ccc(C)cc3)c2c1	-	-	.	-	-	51.2

From PubChem BioAssay
